This note sets out measurements from PubChem BioAssay (NCATS).

The test system of one assay is CRL-7250. The assay is described as follows: Cytotoxic Profiling of Annotated Libraries Using Quantitative High-Throughput Screening (AID 1296008). Further: potency means the concentration at half of the fitted maximal effect. On max response: on the % scale 0 is the no-effect control and ±100 the full control effect. Particulars: Five cell lines viability, CellTiter-Glo ATP luminescence, 48-72 h; max response: hits give low values. The method in brief: (§1)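 Compounds were pin-transferred onto cells and incubated 48 or 72 hr at 37 degree Celsius, 95% humidity. CellTiter-Glo was added, plates sat 10 min at room temperature, then ATP-coupled luminescence was imaged as the viability read-out.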
For orientation: In ATP-based viability assays light output follows the ATP content of the culture.

In a further assay the test system is HEK293. Described as above. The conditions noted are these: Five cell lines viability, CellTiter-Glo ATP luminescence, 48-72 h; max response: hits give low values. A digest of the protocol:
as §1

Assay [1] relates to HaCat. Described as above. Particulars: Five cell lines viability, CellTiter-Glo ATP luminescence, 48-72 h; max response: hits give low values. The method in brief: as §1
A further assay relates to KB-3-1. Described as above. The conditions noted are these: Five cell lines viability, CellTiter-Glo ATP luminescence, 48-72 h; max response: hits give low values. A digest of the protocol:
as §1

The test system of a further assay is NIH3T3. The description is as above. Particulars: Five cell lines viability, CellTiter-Glo ATP luminescence, 48-72 h; max response: hits give low values. The method in brief: as §1
The subject of assay [2] is HACAT. The assay is described as follows: qHTS assay to identify novel small-molecules to repurpose for Merkel cell carcinoma treatment (AID 1296009). Particulars: MCC and control cell lines, CellTiter-Glo viability, 72 h; at 44.8 µM (top of the series) unless noted. The method in brief: (§2)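 Viability readout: ATP luminescence (CellTiter-Glo) after 72 hr drug exposure at 37 degree celsius. Dose-response format was 8 points for NPC and 11 points for MIPE; data normalized to in-plate controls.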
On the technique in general: Quantitative high-throughput screening tests each substance at several concentrations.

The subject of the next assay is HEK293T. The description is as above. Particulars: MCC and control cell lines, CellTiter-Glo viability, 72 h; series mostly up to 44.8 µM. A digest of the protocol: as §2

Several values for one entry are separate records, joined by “and”; a condition that tells them apart may be missing. Equal entries are not always repeated. Results filed as inconclusive are left out. Some structures have more than one record in an assay (separate samples or runs), and their calls can disagree. Values without a mark were called inactive. Activity calls are given as the source filed them. The call rests on the fitted dose curve; in most records, active means well fitted inhibition curve with a large enough effect; inconclusive means small, poorly fitted or top-dose-only effect; inactive means flat fitted curve, though single readings scatter.
Further: nearly all actives have a fitted effect of over 60% in size.

Regarding `CO/N=C(/C(=O)N[C@@H]1C(=O)N2C(C(=O)O)=C(CSC(=O)c3ccco3)CS[C@H]12)c1csc(N)n1`, the max response in the assay with CRL-7250 was -7.13% and 1.26%; with HEK293, 3.45% and -9.59%; in the assay on HaCat [1], 4.84%; in the assay with KB-3-1 it was -14.5%; in the assay with NIH3T3, 0.301% and -3.25%. Also, the outcome with HaCat [1] and in the assay on HACAT [2] was “inactive; activator” in each case. Moreover, in the assay on KB-3-1, the call was inactive.
Take `O=C(O)C[C@H](O)C[C@H](O)/C=C/c1c(C2CC2)nc2ccccc2c1-c1ccc(F)cc1`: the Potency was 0.731 µM (active) in the assay with CRL-7250; 5.8 µM (active) with HEK293; 7.31 µM (active) in the assay on HaCat [1]; 4.61 µM (active) with KB-3-1; 14.6 µM (active) in the assay on NIH3T3.
On to `CC1=C2C(=O)O[C@@H](c3ccoc3)[C@]2(C)CCC1`, for which the max response in the assay with CRL-7250 is -4.96%; in the assay on HEK293, -8.51% and 3.13%; in the assay with HaCat [1], 0.193%; with KB-3-1, 4.53%; in the assay on NIH3T3 it was 0.635% and 0.0895%. The compound was called inactive with CRL-7250 and with KB-3-1.
On to `C#C[C@]1(O)CC[C@H]2[C@@H]3CCC4=C/C(=N/O)CC[C@@H]4[C@H]3CC[C@@]21CC`, for which the max response in the assay on CRL-7250 is 4.4%; with HEK293 it was -0.147%; in the assay on HaCat [1], -21.3%; with KB-3-1, -19.2% and -21.5%. Also, the outcome in the assay with NIH3T3 was inactive.
Regarding `N[C@H]1C[C@H]1c1ccc(-c2cccc(O)c2)cc1`, the max response in the assay with CRL-7250 was 0.175% and -10.6%; in the assay with HEK293 it was -29.8% and -17.5%; with HaCat [1], -1.19%; in the assay on NIH3T3 it was -6.35%. For the same compound, the call in the assay on HaCat [1], in the assay on KB-3-1, in the assay with NIH3T3 and in the assay on HACAT [2] was inactive.
Take `Cc1nn(C)c2c1C(c1ccc(C(F)(F)F)cc1)C(C#N)=C(N)O2` (configuration not stated): the max response with CRL-7250 is 4.37%; with HEK293, -4.39% and 2.32%; with HaCat [1] it was -6.13% and -14.3%; in the assay on KB-3-1, 9.42%; in the assay on NIH3T3, 1.84%. The result in the assay on CRL-7250 and in the assay with NIH3T3 was inactive.
Turning to `N#Cc1ccnc(N2C(=O)CC[C@H]2C(=O)N(c2cncc(F)c2)[C@H](C(=O)NC2CC(F)(F)C2)c2ccccc2Cl)c1`, the max response with CRL-7250 was -10.6%; in the assay with HEK293 it was -9.11%; in the assay with HaCat [1], -27%; in the assay with NIH3T3, -4.58%. For the same compound, the Potency was 3.31 µM (active) in the assay on HEK293 and 23.4 µM (active) with HaCat [1].
Take `Cc1cc(Nc2ncc(Cl)c(Nc3ccccc3S(=O)(=O)C(C)C)n2)c(OC(C)C)cc1C1CCNCC1`: in the assay with CRL-7250, the max response was -10.6%. The Potency with HEK293 is 8.2 µM (active) and 4.17 µM (active); in the assay with KB-3-1, 18.4 µM (active); in the assay with NIH3T3, 23.4 µM (active). Moreover, the outcome in the assay with HaCat [1], in the assay with NIH3T3 and in the assay on HACAT [2] was inactive.
`CC(=O)O[C@H]1C[C@@H]2[C@]3(CC[C@]4(C)[C@@H](C5(C)CCC(C(C)(C)O)O5)[C@@H](O)C[C@@]24C)C[C@@]32CC[C@H](O[C@@H]3OC[C@@H](O)[C@H](O)[C@H]3O)C(C)(C)[C@H]12` (some centres not stated): the results for the max response with CRL-7250 and in the assay on NIH3T3 were 4.65% and 1.48%, respectively. In addition, the compound was called inactive in the assay with HEK293, in the assay on HaCat [1] and in the assay with KB-3-1. Besides, the outcome in the assay on HACAT [2] is “inactive [at 17.4 µM]”. In the assay on HEK293T, the Potency result is “inactive”.
As for `C=C1CC[C@@H]2[C@](C)(CO[C@@H]3O[C@H](CO)[C@@H](O)[C@H](O)[C@H]3O)CCC[C@@]2(C)[C@@H]1CCC1=CCOC1=O`, the call in the assay on CRL-7250, in the assay on HEK293, with HaCat [1] and in the assay with NIH3T3 was inactive. Further, the max response with KB-3-1 was 2.64%. For the same compound, the outcome in the assay on HACAT [2] is “inactive [at 17.4 µM]”. Besides, the Potency entry in the assay with HEK293T is “inactive”.
With `Cc1ncc([N+](=O)[O-])n1CC(O)CN1CCOCC1` (configuration not stated), the compound was classed as inactive in the assay with CRL-7250, in the assay with HEK293, in the assay with HaCat [1], with KB-3-1, with NIH3T3 and in the assay with HACAT [2]. In the assay with HEK293T, the Potency entry was “inactive”.
`CC1=C2C3OC(=O)C(C)C3(O)CCC2(C)CCC1=O` (configuration not stated): the max response with CRL-7250 was -29.1%. Further, the outcome in the assay on HEK293, in the assay on HaCat [1], with KB-3-1, in the assay on NIH3T3 and in the assay on HACAT [2] was inactive. In addition, the Potency entry in the assay with HEK293T is “inactive”.
For `C=CC(C)(O)CC/C=C(\C)C(=O)OC1CC2(C(=O)O)CCC3(C)C(=CCC4C5(C)CCC(OC6OC(COC7OCC(O)C(O)C7O)C(O)C(OC7OCC(O)C(O)C7O)C6OC6OC(CO)C(O)C(O)C6OC6OCC(O)C(O)C6O)C(C)(C)C5CCC43C)C2CC1(C)C` (configuration not stated), the max response was 0.69% in the assay on CRL-7250 and 1.8% with NIH3T3. Besides, the result with HEK293, with HaCat [1] and in the assay on KB-3-1 was inactive. Also, the outcome with HACAT [2] and in the assay with HEK293T was “inactive [at 9.27 µM]” throughout.
Regarding `CC(=O)c1c(O)cc2cccc3c2c1CC(C)(O)O3` (configuration not stated), the call in the assay on CRL-7250, in the assay with HEK293, in the assay with HaCat [1] and in the assay with HACAT [2] was inactive. Also, the figures for the max response with KB-3-1 and in the assay with NIH3T3 were 4.55% and -0.44%, respectively. For the same compound, the Potency entry with HEK293T was “inactive”.
For the compound `CCOC(=O)[C@H]1O[C@@H]1C(=O)N[C@@H](CC(C)C)C(=O)NCCC(C)C`, the compound was classed as inactive in the assay with CRL-7250, in the assay with HEK293, in the assay with HaCat [1], in the assay with KB-3-1 and with HACAT [2]. Besides, the max response in the assay on NIH3T3 was -2.92%. Also, in the assay with HEK293T, the Potency result is “inactive”.
